An excerpt weighted towards active compounds, which were near 19% of everything screened.
KB-3-1 cytotox: qHTS assay for MDR1-selective chemotherapeutics: Primary screen using the parental adenocarcinoma cell KB-3-1; KB-3-1 viability, CellTiter-Glo ATP luminescence, 72 h; Potency, µM (doses to about 46.1 µM), usual class: cytotoxic; 400,000 tested, 1.4% active; note: nearly all actives have a fitted effect of over 60% in size
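Parental KB-3-1 viability, qHTS format: 72 h compound exposure, 37 °C; CellTiter-Glo; media-only wells and DMSO plates as controls; concentration-effect fits on corrected data.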
TDP1 cell noCPT: qHTS for Inhibitors of human tyrosyl-DNA phosphodiesterase 1 (TDP1): qHTS in cells in absence of CPT. DT40 Tdp1-/- hTDP1 cells, no CPT, ATP luminescence, 48 h. Potency, µM (doses to about 46.2 µM), inactives show top-dose activity change, negative = growth inhibition, actives largely listed as inhibitors. 420,000 tested, 15% active. AID 686978, 2013; note: nearly all actives have a fitted effect of over 55% in size
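Cells were dispensed at 400 per well, compounds added by pin tool, plates incubated ≥48 hr at 37 °C, then CellTiter-Glo added for 30 min at room temperature before luminescence reading. Line: DT40 Tdp1-/- complemented with hTDP1; camptothecin omitted.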
HT1080 IDH1KD tx: qHTS for induction of synthetic lethality in tumor cells producing 2HG: qHTS for the HT-1080-IDH1KD cell line | 360,000 tested, 2% active | Potency, µM (highest dose often 46.1 µM), inactives show at the top dose activity, negative = toxicity, actives largely listed as cytotoxic | HT-1080 IDH1 knockdown viability, ATP luminescence, 48 h | AID 686971, 2013;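 note: 0% = DMSO wells and -100% = cell-free medium wells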
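% activity derives from luminescence (CellTiter-Glo), normalised to DMSO and no-cell wells. HT-1080-IDH1KD cells, 750/well, had 48 h compound exposure at 37 °C.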
KB-V1 cytotox: qHTS assay for MDR1-selective chemotherapeutics: Primary screen using the drug-selected MDR subline cells KB-V1. AID 1347076, 2019. 400,000 tested, 3.4% active. Potency, µM (doses to about 46.1 µM), hits mostly cytotoxic. KB-V1 MDR cells viability, CellTiter-Glo, 72 h; note: nearly all actives have a fitted effect of over 60% in size
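Luminescent ATP read-out (CellTiter-Glo, 10 min) measures survival of drug-selected KB-V1 MDR cells after 72 h, 37 degrees C compound exposure. Medium: phenol-red-free DMEM, 10% FBS. Values from fitted concentration-response curves.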
DT40 TDP1 CPT: qHTS for Inhibitors of human tyrosyl-DNA phosphodiesterase 1 (TDP1): qHTS in cells in presence of CPT. chicken DT40 Tdp1-/-;hTDP1 cells + 20 nM CPT, ATP luminescence, 48 h. Potency, µM (highest dose often 46.2 µM), for the others: top-dose activity change, negative = growth inhibition, most hits filed as inhibitors. 420,000 tested, 12% active. AID 686979, 2013; note: nearly all actives have a fitted effect of over 55% in size
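Cell growth measured by CellTiter-Glo luminescence after a minimum 48 h, 37 C compound exposure with 20 nM CPT in Tdp1-knockout DT40 cells stably expressing hTDP1, seeded 400/well; qHTS titration format.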
HT1080-NT tox: qHTS for induction of synthetic lethality in tumor cells producing 2HG: qHTS for the HT-1080-NT fibrosarcoma cell line. HT-1080-NT fibrosarcoma viability, CellTiter-Glo ATP luminescence, 48 h. Potency, µM (series often up to 46.1 µM), without a hit: at the top dose activity, negative = less viability, actives largely listed as cytotoxic. 360,000 tested, 1.6% active;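 note: NT is the 2HG producing partner of a matched IDH1 knockdown line; 0% = DMSO-treated cells and -100% = media-only wells without cells; nearly all actives have a fitted effect of over 55% in size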
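Read-out is CellTiter-Glo luminescence after 10 minutes at room temperature, following 48 hours' compound treatment of HT-1080-NT cells (750 cells/well, RPMI, 5% FBS, 37 degrees C).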
* marks the source's active call; other numbers are inactive results; i = inactive; ? = inconclusive; / = no result given; [ ] = remark or other dose. Calls come from the whole dose curve; as a rule, active = well fitted curve in the direction sought with a large enough effect; inconclusive = small, poorly fitted or top-dose-only effect, or another doubt; inactive = no such curve, though single readings can be large; an effect the other way counts as inactive or inconclusive. Unless noted, % is set by controls: 0 for no effect and ±100 for the full control effect; potency is the fitted concentration of half-maximal effect.

SMILES | KB-3-1 cytotox | TDP1 cell noCPT | HT1080 IDH1KD tx | KB-V1 cytotox | DT40 TDP1 CPT | HT1080-NT tox
CCOCCCNC(=O)C(c1ccc(C)cc1)N(Cc1cccs1)C(=O)c1ccc(NC(C)=O)cc1 (stereo unspecified) | i | 18µM* | / | i | 21µM* | /
CCOc1ccc(OCCOC(=O)CNC(=O)c2ccc(Cl)cc2Cl)cc1 | i | -29% | -6% | i | 3% | 0%
COc1ccccc1CN(C)CC(=O)Nc1ccccc1-c1ccccc1 | i | 23µM* | -19% | ? | ? | -7%
CCN(CC)C(=O)Oc1ccc2c(=O)c(-c3ccc(OC)cc3)c(C)oc2c1 | i | -19% | -22% | 9.2µM* | -22% | -4%
COC(=O)C1CCN(S(=O)(=O)Cc2ccccc2Cl)CC1 | i | 5% | 7% | i | -2% | 8%
Cc1cc(C)c(S(=O)(=O)N2CCCCC2)c(C)c1N(C)S(=O)(=O)c1ccccc1 | i | ? | 1% | ? | 12µM* | ?
O=C(Nc1c(-c2ccc3c(c2)OCO3)[nH][nH]c1=O)c1ccc2c(c1)OCO2 | i | -17% | -4% | i | -8% | 29%
Cc1ccc(S(=O)(=O)N(C)c2ccc(N)cc2)cc1 | i | 2% | 2% | i | -27% | 11%
CCCCCCOc1ccc(N2C(=O)CC(N3CCN(CCN=CC4C(=O)CC(C)(C)CC4=O)CC3)C2=O)cc1 (stereo unspecified) | i | 23µM* | 0% | i | ? | -2%
CCOC(=O)c1ccc(NC(=O)c2cc(S(=O)(=O)N3CCOCC3)ccc2O)cc1 | i | 21µM* | -20% | i | ? | -20%
CCOC(=O)/C(C#N)=C/c1c(Oc2cc(C)cc(C)c2)nc2ccccn2c1=O | i | -21% | 1% | ? | -20% | 2%
CCOc1cc(CNC(=O)c2ccccc2NC(=O)c2nsc3ccccc23)ccc1OC | i | 18µM* | / | i | 16µM* | /
O=C1/C(=N\S(=O)(=O)c2cccs2)C([n+]2ccccc2)=C([O-])c2ccccc21 | 6.5µM* | 2.3µM* | 0% | i | 2.3µM* | ?
O=S(=O)(Nc1ccc2ccccc2n1)c1ccc2c(c1)CCO2 | i | ? | 0% | i | -28% | 6%
O=C(NNC(=O)c1cc2ccccc2cc1O)c1cccs1 | i | ? | -18% | i | 23µM* | -10%
Cc1sc2nc(CSCC(=O)N(C)c3ccccc3)[nH]c(=O)c2c1C | i | 16µM* | -4% | ? | 23µM* | -6%
COc1ccc(-c2c(C)nn3c(N4CCCCCC4)cc(C)nc23)cc1OC | 18µM* | 26µM* | ? | ? | 23µM* | ?
Cc1ccc(C(=O)Nc2cc(C(F)(F)F)ccc2N2CCCCC2)cc1[N+](=O)[O-] | i | 21µM* | 4% | i | 18µM* | 9%
COc1ccc(C[C@H]2CN3C(=NC[C@@H]3Cc3ccccc3)N2CCNC(=O)CCC2CCCCC2)cc1 | ? | 16µM* | ? | 16µM* | 13µM* | ?
COc1ccc2nc(SC(C)C(=O)NC3CCCC3)[nH]c2c1 (stereo unspecified) | i | -29% | -10% | i | ? | -17%
CCOc1ccc(NC(=O)CSc2nnc(NC(=O)C3CC3)s2)cc1 | i | -3% | 15% | i | -8% | 1%
CCOC(=O)C1CCN(C(=O)CN2C(=O)c3cccnc3Oc3ccccc32)CC1 | i | 2% | 0% | i | -8% | 2%
CC(=O)N1CCC[C@H]1C(=O)N1CCc2c(cnc(C)c2CNC(=O)/C=C/c2cccs2)C1 | / | -3% | / | / | -6%[9.04 µM] | /
Cc1ccc(-c2[nH]c3ccccc3c2SCCN)cc1 | i | 15µM* | -1% | i | ? | 0%
Cc1nc2ccccc2c(=O)n1NC(=O)c1cccc(Cl)c1 | i | ? | -2% | i | -23% | 5%
SMILES | KB-3-1 cytotox | TDP1 cell noCPT | HT1080 IDH1KD tx | KB-V1 cytotox | DT40 TDP1 CPT | HT1080-NT tox
COCC(C)n1c(SCc2ccc(OC)c(F)c2)nc2ccccc2c1=O (stereo unspecified) | i | 4.1µM* | -2% | ? | 5.8µM* | -19%
Cc1nn2c(CN(C(=O)COc3ccccc3)c3ccccc3)nnc2c2ccccc12 | ? | ? | -1% | 4.6µM* | ? | -4%
CCNc1ncc2nc(-c3cn(C)c4ccccc34)c(=O)n(C[C@H]3CCCO3)c2n1 | / | -3% | / | / | 5% | /
COc1ccc(C(=O)N2CCN(c3nc4c(C)c(Cl)ccc4s3)CC2)c(OC)c1 | i | 9.2µM* | / | i | 16µM* | /
Cc1ccc2c(Cl)c(C(=O)NC3CC3)sc2c1 | i | -6% | 14% | i | -5% | 0%
CN1CCN(C(=O)c2ccc(NS(=O)(=O)c3cccc([N+](=O)[O-])c3)cc2)CC1 | i | -21% | 13% | i | -2% | 16%
